Tests used:
Test in all cases: DAPPL (digital affinity profiling via proximity ligation, sequencing); 10 mM Tris-HCl pH 7.5, 50 mM NaCl, 1 mM DTT, 4% glycerol, room temperature, 30 min; GST-TFs on glutathione beads, 16-mer random dsDNA library, 0.1% formaldehyde crosslink after washing; high values mean tight binding
[1] = biological target: T1, FLI1 (Homo sapiens, UniProt Q01543 1-452); conditions: protein: recombinant; tags: N-terminal GST; dsDNA, one strand shown
T1 sequence: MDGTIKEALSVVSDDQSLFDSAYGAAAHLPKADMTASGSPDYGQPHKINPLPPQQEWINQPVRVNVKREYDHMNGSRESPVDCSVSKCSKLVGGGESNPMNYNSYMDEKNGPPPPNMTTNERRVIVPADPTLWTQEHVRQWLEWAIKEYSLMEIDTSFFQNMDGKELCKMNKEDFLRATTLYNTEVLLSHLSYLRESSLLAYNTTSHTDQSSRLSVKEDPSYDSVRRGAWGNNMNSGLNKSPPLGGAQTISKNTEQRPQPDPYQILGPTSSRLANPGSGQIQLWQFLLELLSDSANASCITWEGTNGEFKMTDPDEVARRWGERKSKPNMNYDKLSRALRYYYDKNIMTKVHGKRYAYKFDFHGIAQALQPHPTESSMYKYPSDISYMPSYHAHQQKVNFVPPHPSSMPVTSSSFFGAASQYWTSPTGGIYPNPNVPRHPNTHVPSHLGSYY
Outline: (§1)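 Pools of DNA-barcoded human transcription factors, expressed in yeast as GST fusions on glutathione beads and combined with a tag-only sample, were incubated with 200 nmole of a 16-mer random double-stranded DNA library. Incubation took 30 min at room temperature in Tris/NaCl/DTT/glycerol buffer and was followed by washing, 0.1% formaldehyde crosslinking, proximity ligation (BsaI/T4 ligase, 1 h, 37 °C), PCR amplification and sequencing on an Illumina NextSeq500. Binding signal is the ratio of a hexamer's read frequency for a factor to its frequency for the tag-only sample.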

[2] = biological target: T2, ELK1 (Homo sapiens, UniProt P19419 1-428); conditions: protein: recombinant; tags: N-terminal GST; dsDNA, one strand shown
T2 sequence: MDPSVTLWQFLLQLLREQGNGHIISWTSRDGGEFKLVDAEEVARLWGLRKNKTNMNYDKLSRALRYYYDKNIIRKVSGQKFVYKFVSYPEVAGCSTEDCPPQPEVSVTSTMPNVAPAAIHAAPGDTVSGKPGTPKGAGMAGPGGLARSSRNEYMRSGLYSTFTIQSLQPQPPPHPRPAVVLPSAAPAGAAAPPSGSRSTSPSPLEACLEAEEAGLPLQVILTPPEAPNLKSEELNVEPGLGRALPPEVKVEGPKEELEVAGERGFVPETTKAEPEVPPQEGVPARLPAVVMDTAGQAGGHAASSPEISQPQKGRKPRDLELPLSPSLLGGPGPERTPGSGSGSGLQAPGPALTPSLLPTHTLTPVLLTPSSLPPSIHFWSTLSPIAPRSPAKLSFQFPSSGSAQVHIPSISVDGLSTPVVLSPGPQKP
Outline: as §1

[3] = biological target: T3, GABPA (Homo sapiens, UniProt Q06546 1-454); conditions: protein: recombinant; tags: N-terminal GST; dsDNA, one strand shown
T3 sequence: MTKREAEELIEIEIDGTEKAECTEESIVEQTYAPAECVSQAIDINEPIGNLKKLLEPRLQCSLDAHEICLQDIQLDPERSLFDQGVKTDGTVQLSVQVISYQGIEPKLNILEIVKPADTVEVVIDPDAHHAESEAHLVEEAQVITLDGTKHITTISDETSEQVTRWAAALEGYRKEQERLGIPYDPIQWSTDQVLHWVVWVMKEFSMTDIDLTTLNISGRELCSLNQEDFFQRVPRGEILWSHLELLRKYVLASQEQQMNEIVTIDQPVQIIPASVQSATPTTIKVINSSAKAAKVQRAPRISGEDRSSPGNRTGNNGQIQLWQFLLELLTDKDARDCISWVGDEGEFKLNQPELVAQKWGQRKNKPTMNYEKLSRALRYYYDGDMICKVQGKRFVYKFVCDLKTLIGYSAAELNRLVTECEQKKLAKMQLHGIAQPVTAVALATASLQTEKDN
Outline: as §1

[4] = biological target: T4, ERG (Homo sapiens, UniProt P11308 1-479); conditions: protein: recombinant; tags: N-terminal GST; dsDNA, one strand shown
T4 sequence: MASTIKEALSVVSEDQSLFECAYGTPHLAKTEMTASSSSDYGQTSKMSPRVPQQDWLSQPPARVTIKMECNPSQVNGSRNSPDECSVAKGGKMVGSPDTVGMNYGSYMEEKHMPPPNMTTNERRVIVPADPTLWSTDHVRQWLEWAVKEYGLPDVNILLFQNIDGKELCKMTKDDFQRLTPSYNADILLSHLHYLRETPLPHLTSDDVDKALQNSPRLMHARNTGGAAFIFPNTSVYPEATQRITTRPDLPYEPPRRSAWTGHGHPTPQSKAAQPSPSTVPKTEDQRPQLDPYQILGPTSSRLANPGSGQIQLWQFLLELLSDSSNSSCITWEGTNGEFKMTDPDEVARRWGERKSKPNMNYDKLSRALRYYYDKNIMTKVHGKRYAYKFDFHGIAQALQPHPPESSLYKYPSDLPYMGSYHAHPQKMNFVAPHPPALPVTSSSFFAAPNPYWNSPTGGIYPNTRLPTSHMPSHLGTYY
Outline: as §1

[5] = biological target: ELF1 (Homo sapiens, UniProt P32519 1-619); conditions: protein: recombinant; tags: N-terminal GST; dsDNA, one strand shown
Outline: as §1

[6] = biological target: T5, EHF (Homo sapiens, UniProt Q9NZC4 1-300); conditions: protein: recombinant; tags: N-terminal GST; dsDNA, one strand shown
T5 sequence: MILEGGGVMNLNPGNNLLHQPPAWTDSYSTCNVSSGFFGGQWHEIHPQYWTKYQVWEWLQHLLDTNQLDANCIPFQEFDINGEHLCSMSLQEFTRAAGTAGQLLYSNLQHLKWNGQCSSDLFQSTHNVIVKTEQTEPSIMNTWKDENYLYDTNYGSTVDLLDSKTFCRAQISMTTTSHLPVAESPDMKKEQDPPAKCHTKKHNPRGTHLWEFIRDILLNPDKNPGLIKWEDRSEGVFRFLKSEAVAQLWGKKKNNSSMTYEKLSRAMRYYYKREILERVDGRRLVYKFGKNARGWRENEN
Outline: as §1

[7] = biological target: SPI1 (Homo sapiens, UniProt P17947 1-270); conditions: protein: recombinant; tags: N-terminal GST; dsDNA, one strand shown
Outline: as §1

[8] = biological target: SPIB (Homo sapiens, UniProt Q01892 1-262); conditions: protein: recombinant; tags: N-terminal GST; dsDNA, one strand shown
Outline: as §1

[9] = biological target: T6, ELK3 (Homo sapiens, UniProt P41970 1-407); conditions: protein: recombinant; tags: N-terminal GST; dsDNA, one strand shown
T6 sequence: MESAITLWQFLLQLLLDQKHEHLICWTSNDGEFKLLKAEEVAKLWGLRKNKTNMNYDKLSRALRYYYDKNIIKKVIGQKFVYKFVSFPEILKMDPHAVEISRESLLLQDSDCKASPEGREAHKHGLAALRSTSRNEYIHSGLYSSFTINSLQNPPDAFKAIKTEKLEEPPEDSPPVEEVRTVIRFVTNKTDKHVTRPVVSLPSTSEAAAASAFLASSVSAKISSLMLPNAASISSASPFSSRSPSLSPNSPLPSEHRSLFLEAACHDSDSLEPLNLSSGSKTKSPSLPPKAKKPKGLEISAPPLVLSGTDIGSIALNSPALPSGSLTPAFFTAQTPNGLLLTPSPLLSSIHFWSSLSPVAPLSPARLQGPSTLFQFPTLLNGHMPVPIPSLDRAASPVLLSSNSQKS
Outline: as §1

[10] = biological target: T7, FEV (Homo sapiens, UniProt Q99581 1-238); conditions: protein: recombinant; tags: N-terminal GST; dsDNA, one strand shown
T7 sequence: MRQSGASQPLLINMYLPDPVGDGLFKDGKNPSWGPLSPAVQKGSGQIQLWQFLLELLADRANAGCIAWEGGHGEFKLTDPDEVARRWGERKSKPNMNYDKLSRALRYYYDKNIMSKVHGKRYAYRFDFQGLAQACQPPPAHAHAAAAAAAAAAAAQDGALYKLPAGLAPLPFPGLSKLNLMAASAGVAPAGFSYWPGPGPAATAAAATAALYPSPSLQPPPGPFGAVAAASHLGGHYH
Outline: as §1

[11] = biological target: ETV5 (Homo sapiens, UniProt P41161 1-510); conditions: protein: recombinant; tags: N-terminal GST; dsDNA, one strand shown
Outline: as §1

[12] = biological target: HSF1 (Homo sapiens, UniProt Q00613 1-529); conditions: protein: recombinant; tags: N-terminal GST; chain copies: 3; dsDNA, one strand shown
Outline: as §1

[13] = biological target: T8, SPIC (Homo sapiens, UniProt Q8N5J4 1-248); conditions: protein: recombinant; tags: N-terminal GST; dsDNA, one strand shown
T8 sequence: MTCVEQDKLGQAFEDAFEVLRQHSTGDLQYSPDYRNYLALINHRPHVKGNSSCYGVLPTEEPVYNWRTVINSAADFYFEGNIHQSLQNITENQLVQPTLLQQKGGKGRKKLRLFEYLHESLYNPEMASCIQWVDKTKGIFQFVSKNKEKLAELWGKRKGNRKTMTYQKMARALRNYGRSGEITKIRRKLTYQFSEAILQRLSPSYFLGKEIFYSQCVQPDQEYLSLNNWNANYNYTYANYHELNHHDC
Outline: as §1

[14] = biological target: ELF4 (Homo sapiens, UniProt Q99607 1-663); conditions: protein: recombinant; tags: N-terminal GST; dsDNA, one strand shown
Outline: as §1

[15] = biological target: T9, ELK4 (Homo sapiens, UniProt P28324-2 1-405); conditions: protein: recombinant; tags: N-terminal GST; dsDNA, one strand shown
T9 sequence: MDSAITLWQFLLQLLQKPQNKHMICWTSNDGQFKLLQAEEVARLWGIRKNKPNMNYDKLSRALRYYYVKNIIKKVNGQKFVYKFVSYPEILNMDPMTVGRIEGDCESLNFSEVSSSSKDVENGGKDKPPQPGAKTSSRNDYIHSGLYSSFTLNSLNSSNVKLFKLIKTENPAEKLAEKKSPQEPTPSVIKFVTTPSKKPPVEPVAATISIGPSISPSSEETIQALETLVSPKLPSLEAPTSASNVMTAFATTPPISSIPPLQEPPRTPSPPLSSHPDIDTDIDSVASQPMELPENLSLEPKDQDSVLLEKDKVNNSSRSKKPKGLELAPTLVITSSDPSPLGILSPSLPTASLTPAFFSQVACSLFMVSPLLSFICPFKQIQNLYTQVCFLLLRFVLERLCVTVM
Outline: as §1

[16] = biological target: T10, ETV2 (Homo sapiens, UniProt O00321 1-342); conditions: protein: recombinant; tags: N-terminal GST; dsDNA, one strand shown
T10 sequence: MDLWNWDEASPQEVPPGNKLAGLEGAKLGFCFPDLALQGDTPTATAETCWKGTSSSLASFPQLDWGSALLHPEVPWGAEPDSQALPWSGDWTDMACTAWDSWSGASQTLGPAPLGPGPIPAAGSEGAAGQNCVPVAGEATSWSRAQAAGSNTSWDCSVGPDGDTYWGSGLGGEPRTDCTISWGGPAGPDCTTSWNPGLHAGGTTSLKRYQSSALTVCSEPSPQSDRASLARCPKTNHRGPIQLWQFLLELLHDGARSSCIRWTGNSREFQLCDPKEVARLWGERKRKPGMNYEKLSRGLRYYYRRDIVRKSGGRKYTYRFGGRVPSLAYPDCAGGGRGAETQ
Outline: as §1

[17] = biological target: T11, ELF3 (Homo sapiens, UniProt P78545 1-371); conditions: protein: recombinant; tags: N-terminal GST; dsDNA, one strand shown
T11 sequence: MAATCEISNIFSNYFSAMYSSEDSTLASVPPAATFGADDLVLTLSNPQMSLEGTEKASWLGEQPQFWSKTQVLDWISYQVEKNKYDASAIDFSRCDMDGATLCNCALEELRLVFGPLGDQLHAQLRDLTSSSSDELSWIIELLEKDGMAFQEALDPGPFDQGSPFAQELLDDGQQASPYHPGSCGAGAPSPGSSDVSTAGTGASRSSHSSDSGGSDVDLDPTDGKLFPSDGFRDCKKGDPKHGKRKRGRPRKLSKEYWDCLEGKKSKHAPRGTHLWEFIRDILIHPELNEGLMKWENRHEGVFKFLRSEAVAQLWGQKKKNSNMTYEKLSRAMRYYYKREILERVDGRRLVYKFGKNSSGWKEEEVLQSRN
Outline: as §1

[18] = biological target: CRX (Homo sapiens, UniProt O43186 1-299); conditions: protein: recombinant; tags: N-terminal GST; dsDNA, one strand shown
Outline: as §1

[19] = biological target: ETV1 (Homo sapiens, UniProt P50549 1-477); conditions: protein: recombinant; tags: N-terminal GST; dsDNA, one strand shown
Outline: as §1

Sequence of ETV1 (P50549 whole entry): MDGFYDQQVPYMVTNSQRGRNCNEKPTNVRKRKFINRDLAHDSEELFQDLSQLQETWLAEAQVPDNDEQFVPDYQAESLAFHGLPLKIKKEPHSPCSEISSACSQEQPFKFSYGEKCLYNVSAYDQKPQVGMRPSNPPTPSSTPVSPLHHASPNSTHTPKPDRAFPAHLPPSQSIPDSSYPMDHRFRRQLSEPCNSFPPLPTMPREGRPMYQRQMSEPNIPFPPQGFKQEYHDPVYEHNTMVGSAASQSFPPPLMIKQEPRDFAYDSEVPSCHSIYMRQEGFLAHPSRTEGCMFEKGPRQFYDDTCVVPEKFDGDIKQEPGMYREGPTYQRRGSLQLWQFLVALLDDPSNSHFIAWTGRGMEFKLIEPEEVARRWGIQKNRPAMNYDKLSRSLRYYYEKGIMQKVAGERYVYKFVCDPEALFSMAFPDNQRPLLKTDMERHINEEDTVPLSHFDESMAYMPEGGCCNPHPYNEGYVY
Sequence of ELF4 (Q99607 whole entry): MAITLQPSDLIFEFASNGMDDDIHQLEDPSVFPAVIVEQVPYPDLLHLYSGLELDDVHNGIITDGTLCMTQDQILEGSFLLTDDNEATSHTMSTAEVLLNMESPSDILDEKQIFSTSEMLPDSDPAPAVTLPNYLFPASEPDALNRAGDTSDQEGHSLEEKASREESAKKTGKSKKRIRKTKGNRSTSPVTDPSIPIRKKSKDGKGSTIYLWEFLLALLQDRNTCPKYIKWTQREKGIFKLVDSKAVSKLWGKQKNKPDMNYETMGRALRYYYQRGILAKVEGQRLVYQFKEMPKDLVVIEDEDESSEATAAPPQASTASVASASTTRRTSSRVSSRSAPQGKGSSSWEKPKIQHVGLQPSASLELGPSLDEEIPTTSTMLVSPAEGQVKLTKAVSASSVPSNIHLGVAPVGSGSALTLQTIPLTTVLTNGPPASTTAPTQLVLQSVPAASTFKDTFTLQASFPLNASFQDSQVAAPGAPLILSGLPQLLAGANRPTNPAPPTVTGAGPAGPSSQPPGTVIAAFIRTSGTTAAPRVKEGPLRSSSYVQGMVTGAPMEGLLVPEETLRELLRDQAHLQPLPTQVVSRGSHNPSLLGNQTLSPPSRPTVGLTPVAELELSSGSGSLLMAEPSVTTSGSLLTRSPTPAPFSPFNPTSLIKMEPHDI
Sequence of SPIB (Q01892 whole entry): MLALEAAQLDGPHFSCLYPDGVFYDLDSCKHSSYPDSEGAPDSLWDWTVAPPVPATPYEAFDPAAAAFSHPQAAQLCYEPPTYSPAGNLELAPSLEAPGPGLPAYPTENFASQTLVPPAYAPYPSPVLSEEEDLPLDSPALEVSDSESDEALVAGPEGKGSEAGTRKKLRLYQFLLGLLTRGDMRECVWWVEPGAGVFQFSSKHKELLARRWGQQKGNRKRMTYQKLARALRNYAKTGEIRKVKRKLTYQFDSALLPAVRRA
Sequence of CRX (O43186 whole entry): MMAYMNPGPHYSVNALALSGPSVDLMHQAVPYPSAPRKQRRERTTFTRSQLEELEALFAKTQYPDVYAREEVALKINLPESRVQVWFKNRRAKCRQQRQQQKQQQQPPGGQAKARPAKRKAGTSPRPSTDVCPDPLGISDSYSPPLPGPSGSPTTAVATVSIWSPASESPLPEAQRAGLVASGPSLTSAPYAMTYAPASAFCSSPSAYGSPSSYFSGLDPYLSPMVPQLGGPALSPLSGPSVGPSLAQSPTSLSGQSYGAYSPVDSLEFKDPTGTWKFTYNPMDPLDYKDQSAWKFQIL
Sequence of HSF1 (Q00613 whole entry): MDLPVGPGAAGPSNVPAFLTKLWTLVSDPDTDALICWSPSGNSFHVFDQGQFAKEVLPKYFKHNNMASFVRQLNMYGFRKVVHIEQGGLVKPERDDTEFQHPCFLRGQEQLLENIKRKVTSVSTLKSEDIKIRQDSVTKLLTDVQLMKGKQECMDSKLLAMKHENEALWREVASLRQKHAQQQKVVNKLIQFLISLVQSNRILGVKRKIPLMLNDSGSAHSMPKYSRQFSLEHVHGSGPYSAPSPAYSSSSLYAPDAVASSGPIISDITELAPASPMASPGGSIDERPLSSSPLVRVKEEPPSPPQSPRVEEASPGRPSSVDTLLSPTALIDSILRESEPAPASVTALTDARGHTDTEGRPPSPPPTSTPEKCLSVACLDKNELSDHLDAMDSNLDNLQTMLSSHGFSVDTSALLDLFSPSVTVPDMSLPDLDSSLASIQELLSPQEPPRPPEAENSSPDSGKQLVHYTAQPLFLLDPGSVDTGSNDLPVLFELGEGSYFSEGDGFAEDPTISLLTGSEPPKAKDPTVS
Sequence of ETV5 (P41161 whole entry): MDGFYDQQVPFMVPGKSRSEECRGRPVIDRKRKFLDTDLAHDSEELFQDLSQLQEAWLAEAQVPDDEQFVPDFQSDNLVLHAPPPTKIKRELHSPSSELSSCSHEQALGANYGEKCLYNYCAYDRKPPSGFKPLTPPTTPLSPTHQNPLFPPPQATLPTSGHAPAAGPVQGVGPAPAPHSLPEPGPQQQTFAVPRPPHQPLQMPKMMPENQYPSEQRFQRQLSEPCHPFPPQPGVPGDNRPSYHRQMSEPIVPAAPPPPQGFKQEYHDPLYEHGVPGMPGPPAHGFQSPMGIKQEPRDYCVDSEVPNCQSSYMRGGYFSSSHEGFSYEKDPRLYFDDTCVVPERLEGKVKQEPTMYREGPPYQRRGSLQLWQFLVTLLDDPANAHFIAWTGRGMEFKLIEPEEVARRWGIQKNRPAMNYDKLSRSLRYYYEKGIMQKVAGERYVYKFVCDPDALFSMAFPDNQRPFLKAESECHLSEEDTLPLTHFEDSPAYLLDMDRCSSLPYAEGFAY
Sequence of ELF1 (P32519 whole entry): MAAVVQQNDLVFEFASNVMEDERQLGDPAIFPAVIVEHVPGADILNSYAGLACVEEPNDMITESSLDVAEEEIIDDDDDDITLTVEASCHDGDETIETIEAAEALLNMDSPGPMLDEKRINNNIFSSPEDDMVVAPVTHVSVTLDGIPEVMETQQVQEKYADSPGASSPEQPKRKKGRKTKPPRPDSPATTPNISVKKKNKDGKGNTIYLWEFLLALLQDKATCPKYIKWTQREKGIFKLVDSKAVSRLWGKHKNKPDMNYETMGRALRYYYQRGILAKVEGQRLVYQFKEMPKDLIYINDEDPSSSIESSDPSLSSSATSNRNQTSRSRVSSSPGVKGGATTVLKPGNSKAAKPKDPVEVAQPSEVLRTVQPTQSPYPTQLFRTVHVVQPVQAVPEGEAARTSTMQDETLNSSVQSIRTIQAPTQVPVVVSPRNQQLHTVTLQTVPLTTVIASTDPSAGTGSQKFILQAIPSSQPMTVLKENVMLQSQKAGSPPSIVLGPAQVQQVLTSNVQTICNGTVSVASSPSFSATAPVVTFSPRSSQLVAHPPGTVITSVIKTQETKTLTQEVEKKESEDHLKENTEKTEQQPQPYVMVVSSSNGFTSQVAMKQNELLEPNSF

In the case of CATCTC, the binding signal [1] is reported as 1.42 fold enrichment (6-mer frequency, TF over GST control), the binding signal [2] is reported as 1.3 fold enrichment (6-mer frequency, TF over GST control) and the binding signal [3] is reported as 1.34 fold enrichment (6-mer frequency, TF over GST control). The binding signal [4] was 1.24 fold enrichment (6-mer frequency, TF over GST control), the binding signal [5] was 1.37 fold enrichment (6-mer frequency, TF over GST control) and the binding signal [6] was 1.31 fold enrichment (6-mer frequency, TF over GST control). For the same sequence, the binding signal [7] was 1.36 fold enrichment (6-mer frequency, TF over GST control), the binding signal [8] was 1.26 fold enrichment (6-mer frequency, TF over GST control) and the binding signal [9] was 1.22 fold enrichment (6-mer frequency, TF over GST control). For the same sequence, the binding signal [10] was 1.2 fold enrichment (6-mer frequency, TF over GST control), the binding signal [11] was 1.29 fold enrichment (6-mer frequency, TF over GST control) and the binding signal [12] was 1.26 fold enrichment (6-mer frequency, TF over GST control). For the same sequence, the binding signal [13] was 1.46 fold enrichment (6-mer frequency, TF over GST control), the binding signal [14] was 1.26 fold enrichment (6-mer frequency, TF over GST control) and the binding signal [15] was 1.42 fold enrichment (6-mer frequency, TF over GST control). The binding signal [16] was 1.4 fold enrichment (6-mer frequency, TF over GST control), the binding signal [17] was 1.23 fold enrichment (6-mer frequency, TF over GST control) and the binding signal [18] was 1.16 fold enrichment (6-mer frequency, TF over GST control). For the same sequence, the binding signal [19] was 1.26 fold enrichment (6-mer frequency, TF over GST control).
